We go through 40 compounds from PubChem BioAssay (NCI).

“And” between values parts separate entries of the source, which are not always exact repeats. Identical values can stand only once. This is part of a sample that, as a whole, favours compounds with a hit. Of some 83,000 tested, about 20% had one in any assay.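 96-well plates, one dose, 48 hours. Percent growth reported; active if below 10.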 The source made the active and inactive calls.

The assay has as its system MDA-MB-468 breast. The assay is described as follows: NCI-60 one-dose screen, 48 h (100 = growth as untreated, 0 = no growth, -100 = all killed). Conditions: 10 µM unless noted.
As for `Cc1cnc(N)nc1OCCNC(=O)c1cccc(-c2ccc(S(=O)(=O)Nc3ccc4c(c3)N(C(=O)C3CC3)CCC4)cc2)c1`, the growth was 36.8% (inactive).

As to `NC(=O)Nc1ccc2ncnc(Nc3cccc(O)c3)c2c1`, the growth is 67.9% (inactive).

With `COc1ccc2nc(-c3ccc(Cl)cc3)cc(-c3nnc(SCC(=O)Nc4ccc(/C(C)=N\O)cc4)o3)c2c1`, the growth is 58.4% (inactive).

`CN(C)C1CCN(Cc2ccc(NC(=O)c3cncc(C#Cc4cnc(N)c5ncccc45)c3)cc2C(F)(F)F)CC1`: the growth is 67% (inactive).

Take `CCOCC(=O)C(C#N)c1ccc(Cl)c(Cl)c1` (stereo not given): the growth was 90.9% (inactive).

Take `CCCn1cnc2c(c1=N)C(c1ccc(OC)cc1)c1sc3c(C)cccc3c1O2` (stereo not given): the growth is 50% (inactive).

For `O=C(Nc1ccc2c(c1)OCO2)C(=O)c1c[nH]c2cc(F)ccc12`, the growth was 74.5% (inactive).

On to `COc1ccc2c(c1)nc(N)c1c3ccccc3cn21`, for which the growth is 58.5% (inactive).

`Nc1nc(Cl)c2ncn(Cc3cc4c(cc3I)OCO4)c2n1`: the growth is 7.98% (active).

For `N#CC(C#N)N=Nc1ccc(Cl)cc1`, the growth is -17.6% (active).

Regarding `CSCCCNC(=O)c1ccc2c(c1)/C(=C/c1[nH]c(C)cc1C)C(=O)N2`, the growth was 42.7% (inactive).

Regarding `O=C1/C(=C/C(Cl)=C/c2ccccc2)SC(=S)N1CCc1ccc(O)cc1`, the growth was -36.2% (active).

Consider `C#CCNC(=O)CC[C@@H](C)[C@H]1CC[C@H]2[C@@H]3CC[C@@H]4CC(=O)CC[C@]4(C)[C@H]3CC[C@]12C`, for which the growth is -19.7% [100 µM] (active).

Consider `O=C(Cn1nnc([N+](=O)[O-])n1)c1ccccc1`, for which the growth is 99.2% (inactive).

Regarding `CC(O)c1cc[cH-]c1.[Fe+2].c1cc[cH-]c1` (stereo not given), the growth was 94.5% (inactive).

For the compound `C=CCOc1ccc2c(c1)CC=C1[C@@H]2CC[C@]2(C)C(=O)/C(=N/O)C[C@@H]12`, the growth was 55.7% (inactive).

In the case of `COc1ccc2c(c1)C(=O)c1c-2c(=O)n(CCCCCCC(=O)NO)c2ccccc12`, the growth is 6.84% (active).

As for `CC(C)(C)n1cc(-c2ccnc(NCCNS(=O)(=O)c3ccc(C(F)(F)F)cc3)c2)c(-c2ccccc2)n1`, the growth is 89.1% (inactive).

Turning to `COc1ccc(-c2nn(-c3ccc(Cl)cc3)cc2-c2nc3ccccc3[nH]2)cc1`, the growth was 106% (inactive).

Turning to `CCOC(=O)c1ccc(Nc2sc(C(=O)c3ccc(Br)cc3)c(N)c2C#N)cc1`, the growth was 1.55% (active).

In the case of `O=C(/C=C/c1cc(CN2CCOCC2)c(O)c2ncccc12)c1cc(CN2CCOCC2)c(O)c2ncccc12`, the growth is 4.37% (active).

Turning to `O=C(Nc1cccc(-n2ccc3c(NC(=O)c4ccccc4)nccc32)c1)c1ccc(Cl)c(C(F)(F)F)c1`, the growth was -86.9% (active) and 85.1% (inactive).

On to `COc1ccc2[nH]cc(C3(c4c[nH]c5ccc(OC)cc45)C(=O)Nc4ccc(F)cc43)c2c1`, for which the growth was 96.9% (inactive).

On to `O=S(=O)(c1ccccc1)n1cc2c(c1)-c1nc(Nc3ncccn3)sc1CC2`, for which the growth is 46.3% (inactive).

For `O=C1/C(=C\c2ccc(Cl)cc2)CN(C(=O)c2ccccc2)C/C1=C\c1ccc(Cl)cc1`, the growth was -17.7% (active).

In the case of `C/C(=N\NC(=S)N1CCCCC1)c1ccccn1`, the growth is -27.4% (active).

For the compound `Cc1cc(O)cc(-c2c(-c3ccnc(-c4cccnc4)c3)cnn2C)c1`, the growth is 48.1% (inactive).

On to `COc1ccc2c(c1)NC1=C(C(=O)OC1)C2c1cc(OC)c2c(c1)OCO2` (stereo not given), for which the growth is -5.15% (active).

Turning to `Cn1ccnc1C(=O)/C=C/c1ccc(CC(=O)Nc2ccc(Br)cc2)cc1`, the growth is 0.947% (active).

On to `COc1cc(-c2c(C#N)c(-c3cccs3)nc3c2c(-c2ccccc2)nn3-c2ccccc2)ccc1O`, for which the growth was 95.4% (inactive).

Regarding `CCCCCCc1cc(N=Nc2ccc(S(=O)(=O)Nc3cc(C)nc(C)n3)cc2)c(O)cc1O`, the growth is 102% (inactive).

As to `CCCN1C(=O)N(CCC)C2C1NC(=S)N2/N=C/C=C/c1ccccc1OC` (stereo not given), the growth is 1.14% (active).

Take `O=C(Cn1cc(CSc2nc3ccccc3o2)nn1)Nc1ccc([N+](=O)[O-])cc1`: the growth was 98.7% (inactive).

Regarding `ClC1=C(Cl)C(=C2C(Cl)=C(Cl)C(Cl)=C2Cl)C(Cl)=C1Cl`, the growth was 114% (inactive).

On to `COc1ccc(C(=O)N2c3ccccc3Sc3ccccc32)c(F)c1`, for which the growth is -13.7% (active).

In the case of `COc1ccc(/C=C/C(c2cc(OC)c(OC)c(OC)c2)n2cncn2)cc1O` (stereo not given), the growth is 8.27% (active).

Turning to `O=C1/C(=C/c2ccccc2)CN(CCC(=O)N2C/C(=C\c3ccccc3)C(=O)/C(=C/c3ccccc3)C2)C/C1=C\c1ccccc1`, the growth is 66.9% (inactive).

For the compound `N#Cc1ccc(C(=O)CSc2nccc(Nc3ccc(C(=O)O)cc3)n2)cc1`, the growth was 101% (inactive).

`C=C1C(=O)O[C@H]2[C@H]1CC/C(COC(=O)C(=O)c1cn(C)c3ccc(Cl)cc13)=C\CC[C@@]1(C)O[C@@H]21`: the growth was -88.2% (active).

Turning to `O=C(Nc1c2ccccc2nc2ccccc12)c1ccccc1CN1C(=O)c2ccccc2C1=O`, the growth is 0.8% (active).
